# According to article PMC7862700, “An all-to-all approach to the identification of sequence-specific readers for epigenetic DNA modifications on cytosine”:
# Columns and labels:
# Assay in all cases: DAPPL (digital affinity profiling via proximity ligation, sequencing); 10 mM Tris-HCl pH 7.5, 50 mM NaCl, 1 mM DTT, 4% glycerol, room temperature, 30 min; GST-TFs on glutathione beads, 16-mer random dsDNA library, 0.1% formaldehyde crosslink after washing; high values mean tight binding
# FLI1 = target: T1, FLI1 (Homo sapiens, UniProt Q01543 1-452); details: protein: recombinant; tags: N-terminal GST; dsDNA, one strand shown
# T1 sequence: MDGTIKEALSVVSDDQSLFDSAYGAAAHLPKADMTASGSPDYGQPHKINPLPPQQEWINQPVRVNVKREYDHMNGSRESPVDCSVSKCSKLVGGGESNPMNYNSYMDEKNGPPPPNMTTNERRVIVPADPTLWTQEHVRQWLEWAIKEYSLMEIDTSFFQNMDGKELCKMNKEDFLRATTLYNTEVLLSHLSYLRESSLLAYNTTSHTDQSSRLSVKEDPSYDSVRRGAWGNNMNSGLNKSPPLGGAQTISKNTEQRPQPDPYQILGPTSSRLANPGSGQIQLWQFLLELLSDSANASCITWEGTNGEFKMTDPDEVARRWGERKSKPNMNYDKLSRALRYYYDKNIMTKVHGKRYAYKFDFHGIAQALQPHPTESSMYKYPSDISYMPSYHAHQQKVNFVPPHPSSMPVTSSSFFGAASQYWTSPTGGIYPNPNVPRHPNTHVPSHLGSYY
# Procedure, shortened: (§1)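 Sequencing on an Illumina NextSeq500 followed washing, crosslinking with 0.1% formaldehyde, proximity ligation (BsaI/T4 ligase, 1 h, 37 °C) and PCR amplification of pools that had been incubated for 30 min at room temperature with 200 nmole of a random double-stranded 16-mer DNA library in Tris/NaCl/DTT/glycerol buffer. Each pool held DNA-barcoded human transcription factors, expressed in yeast as GST fusions and captured on glutathione beads, plus a tag-only sample. Binding signal is a hexamer's read frequency for a factor divided by its frequency in the tag-only sample.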
# ELK1 = target: T2, ELK1 (Homo sapiens, UniProt P19419 1-428); details: protein: recombinant; tags: N-terminal GST; dsDNA, one strand shown
# T2 sequence: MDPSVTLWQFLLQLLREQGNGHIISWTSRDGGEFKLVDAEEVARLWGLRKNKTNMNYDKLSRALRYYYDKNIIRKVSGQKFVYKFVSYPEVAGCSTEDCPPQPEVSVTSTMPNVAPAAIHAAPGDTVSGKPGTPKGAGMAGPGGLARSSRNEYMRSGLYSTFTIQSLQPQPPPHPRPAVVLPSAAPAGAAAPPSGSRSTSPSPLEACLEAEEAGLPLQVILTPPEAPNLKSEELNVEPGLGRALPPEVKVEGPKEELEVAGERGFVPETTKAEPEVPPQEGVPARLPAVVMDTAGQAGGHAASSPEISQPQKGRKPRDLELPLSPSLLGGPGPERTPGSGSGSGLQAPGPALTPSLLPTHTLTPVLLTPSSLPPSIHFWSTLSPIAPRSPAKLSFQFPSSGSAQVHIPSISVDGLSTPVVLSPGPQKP
# Procedure, shortened: as §1
# GABPA = target: T3, GABPA (Homo sapiens, UniProt Q06546 1-454); details: protein: recombinant; tags: N-terminal GST; dsDNA, one strand shown
# T3 sequence: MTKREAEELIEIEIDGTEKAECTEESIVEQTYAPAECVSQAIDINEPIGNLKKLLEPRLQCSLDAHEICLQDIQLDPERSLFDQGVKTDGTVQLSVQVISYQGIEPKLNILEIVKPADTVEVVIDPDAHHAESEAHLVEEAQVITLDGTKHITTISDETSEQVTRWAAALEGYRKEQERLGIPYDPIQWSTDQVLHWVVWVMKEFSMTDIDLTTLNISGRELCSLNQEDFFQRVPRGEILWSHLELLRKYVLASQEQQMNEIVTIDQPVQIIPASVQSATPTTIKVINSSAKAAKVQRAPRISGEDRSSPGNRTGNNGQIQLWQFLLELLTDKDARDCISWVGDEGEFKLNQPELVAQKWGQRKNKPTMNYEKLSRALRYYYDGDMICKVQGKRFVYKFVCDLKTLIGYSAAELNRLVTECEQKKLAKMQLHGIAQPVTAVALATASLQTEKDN
# Procedure, shortened: as §1
# ERG = target: T4, ERG (Homo sapiens, UniProt P11308 1-479); details: protein: recombinant; tags: N-terminal GST; dsDNA, one strand shown
# T4 sequence: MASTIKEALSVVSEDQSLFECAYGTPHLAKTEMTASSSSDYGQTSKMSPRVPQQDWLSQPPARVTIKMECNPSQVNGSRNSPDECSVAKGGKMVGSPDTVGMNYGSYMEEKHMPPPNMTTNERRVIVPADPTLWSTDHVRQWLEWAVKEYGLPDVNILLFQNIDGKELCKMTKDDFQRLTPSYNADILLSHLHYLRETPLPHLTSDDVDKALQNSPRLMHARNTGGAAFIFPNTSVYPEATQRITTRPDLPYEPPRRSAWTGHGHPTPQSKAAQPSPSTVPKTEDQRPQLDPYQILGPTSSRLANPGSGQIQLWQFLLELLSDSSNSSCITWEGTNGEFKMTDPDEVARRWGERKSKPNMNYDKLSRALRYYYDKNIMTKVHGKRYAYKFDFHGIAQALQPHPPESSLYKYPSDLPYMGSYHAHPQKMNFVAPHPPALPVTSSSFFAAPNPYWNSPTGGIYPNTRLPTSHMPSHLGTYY
# Procedure, shortened: as §1
# ELF1 = ELF1 (Homo sapiens, UniProt P32519 1-619); details: protein: recombinant; tags: N-terminal GST; dsDNA, one strand shown
# Procedure, shortened: as §1
# EHF = target: T5, EHF (Homo sapiens, UniProt Q9NZC4 1-300); details: protein: recombinant; tags: N-terminal GST; dsDNA, one strand shown
# T5 sequence: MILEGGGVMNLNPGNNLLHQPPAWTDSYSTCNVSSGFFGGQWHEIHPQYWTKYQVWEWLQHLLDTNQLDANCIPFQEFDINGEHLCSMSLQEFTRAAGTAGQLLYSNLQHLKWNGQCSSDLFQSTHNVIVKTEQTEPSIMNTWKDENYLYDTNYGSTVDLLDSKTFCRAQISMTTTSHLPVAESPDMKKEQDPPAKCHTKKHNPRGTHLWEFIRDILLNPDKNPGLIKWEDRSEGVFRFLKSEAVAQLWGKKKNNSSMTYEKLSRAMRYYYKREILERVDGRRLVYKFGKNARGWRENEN
# Procedure, shortened: as §1
# SPI1 = SPI1 (Homo sapiens, UniProt P17947 1-270); details: protein: recombinant; tags: N-terminal GST; dsDNA, one strand shown
# Procedure, shortened: as §1
# SPIB = SPIB (Homo sapiens, UniProt Q01892 1-262); details: protein: recombinant; tags: N-terminal GST; dsDNA, one strand shown
# Procedure, shortened: as §1
# ELK3 = target: T6, ELK3 (Homo sapiens, UniProt P41970 1-407); details: protein: recombinant; tags: N-terminal GST; dsDNA, one strand shown
# T6 sequence: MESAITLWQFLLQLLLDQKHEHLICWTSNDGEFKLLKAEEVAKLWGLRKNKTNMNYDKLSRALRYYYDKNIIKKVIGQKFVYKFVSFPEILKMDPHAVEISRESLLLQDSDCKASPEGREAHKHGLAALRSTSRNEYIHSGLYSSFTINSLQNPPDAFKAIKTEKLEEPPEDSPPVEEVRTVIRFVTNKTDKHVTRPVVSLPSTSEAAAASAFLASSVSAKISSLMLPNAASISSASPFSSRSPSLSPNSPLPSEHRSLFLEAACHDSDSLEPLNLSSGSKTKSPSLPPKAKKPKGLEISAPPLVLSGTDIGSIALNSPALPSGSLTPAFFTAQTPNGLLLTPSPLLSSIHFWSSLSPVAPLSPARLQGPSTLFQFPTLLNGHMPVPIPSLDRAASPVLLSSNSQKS
# Procedure, shortened: as §1
# FEV = target: T7, FEV (Homo sapiens, UniProt Q99581 1-238); details: protein: recombinant; tags: N-terminal GST; dsDNA, one strand shown
# T7 sequence: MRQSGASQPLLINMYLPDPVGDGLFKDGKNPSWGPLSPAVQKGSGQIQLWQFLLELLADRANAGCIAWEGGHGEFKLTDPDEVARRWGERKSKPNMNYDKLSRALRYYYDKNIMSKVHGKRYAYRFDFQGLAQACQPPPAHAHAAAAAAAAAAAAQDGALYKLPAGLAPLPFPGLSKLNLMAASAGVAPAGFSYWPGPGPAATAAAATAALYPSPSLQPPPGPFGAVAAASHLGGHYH
# Procedure, shortened: as §1
# ETV5 = ETV5 (Homo sapiens, UniProt P41161 1-510); details: protein: recombinant; tags: N-terminal GST; dsDNA, one strand shown
# Procedure, shortened: as §1
# HSF1 = HSF1 (Homo sapiens, UniProt Q00613 1-529); details: protein: recombinant; tags: N-terminal GST; chain copies: 3; dsDNA, one strand shown
# Procedure, shortened: as §1
# SPIC = target: T8, SPIC (Homo sapiens, UniProt Q8N5J4 1-248); details: protein: recombinant; tags: N-terminal GST; dsDNA, one strand shown
# T8 sequence: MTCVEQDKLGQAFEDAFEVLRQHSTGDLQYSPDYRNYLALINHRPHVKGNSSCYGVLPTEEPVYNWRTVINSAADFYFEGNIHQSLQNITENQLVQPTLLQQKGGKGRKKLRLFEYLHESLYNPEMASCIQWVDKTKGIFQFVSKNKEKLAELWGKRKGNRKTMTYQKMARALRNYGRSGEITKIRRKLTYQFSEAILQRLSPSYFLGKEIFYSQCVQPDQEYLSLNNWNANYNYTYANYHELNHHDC
# Procedure, shortened: as §1
# ELF4 = ELF4 (Homo sapiens, UniProt Q99607 1-663); details: protein: recombinant; tags: N-terminal GST; dsDNA, one strand shown
# Procedure, shortened: as §1
# ELK4 = target: T9, ELK4 (Homo sapiens, UniProt P28324-2 1-405); details: protein: recombinant; tags: N-terminal GST; dsDNA, one strand shown
# T9 sequence: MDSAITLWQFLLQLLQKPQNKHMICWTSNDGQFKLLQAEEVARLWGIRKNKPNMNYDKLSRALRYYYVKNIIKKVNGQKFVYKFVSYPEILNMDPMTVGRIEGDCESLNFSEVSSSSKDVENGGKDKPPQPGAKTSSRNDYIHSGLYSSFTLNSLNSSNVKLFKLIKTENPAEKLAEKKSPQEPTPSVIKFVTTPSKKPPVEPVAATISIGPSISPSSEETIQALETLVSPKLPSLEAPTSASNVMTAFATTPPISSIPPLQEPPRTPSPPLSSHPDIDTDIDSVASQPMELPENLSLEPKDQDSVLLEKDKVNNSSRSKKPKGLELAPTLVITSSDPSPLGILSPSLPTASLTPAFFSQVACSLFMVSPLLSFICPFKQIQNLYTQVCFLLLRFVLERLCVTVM
# Procedure, shortened: as §1
# ETV2 = target: T10, ETV2 (Homo sapiens, UniProt O00321 1-342); details: protein: recombinant; tags: N-terminal GST; dsDNA, one strand shown
# T10 sequence: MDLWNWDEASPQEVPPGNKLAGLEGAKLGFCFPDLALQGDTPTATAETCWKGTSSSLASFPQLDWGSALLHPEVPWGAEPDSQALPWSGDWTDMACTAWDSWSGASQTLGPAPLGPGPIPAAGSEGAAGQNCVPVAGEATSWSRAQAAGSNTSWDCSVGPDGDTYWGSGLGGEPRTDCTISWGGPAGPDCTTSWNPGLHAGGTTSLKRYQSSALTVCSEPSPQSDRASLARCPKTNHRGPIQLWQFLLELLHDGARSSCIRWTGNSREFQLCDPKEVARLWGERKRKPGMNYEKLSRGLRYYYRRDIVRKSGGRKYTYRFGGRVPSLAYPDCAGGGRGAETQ
# Procedure, shortened: as §1
# ELF3 = target: T11, ELF3 (Homo sapiens, UniProt P78545 1-371); details: protein: recombinant; tags: N-terminal GST; dsDNA, one strand shown
# T11 sequence: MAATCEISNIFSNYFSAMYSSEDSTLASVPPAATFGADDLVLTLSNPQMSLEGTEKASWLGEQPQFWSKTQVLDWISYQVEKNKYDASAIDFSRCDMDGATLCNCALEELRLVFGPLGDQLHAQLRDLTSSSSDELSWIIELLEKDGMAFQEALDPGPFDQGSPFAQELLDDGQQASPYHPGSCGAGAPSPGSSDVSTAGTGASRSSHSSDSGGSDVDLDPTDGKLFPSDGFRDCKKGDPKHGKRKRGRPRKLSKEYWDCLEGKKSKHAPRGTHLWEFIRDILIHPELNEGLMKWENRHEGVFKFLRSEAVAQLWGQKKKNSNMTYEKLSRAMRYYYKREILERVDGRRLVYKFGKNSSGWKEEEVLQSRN
# Procedure, shortened: as §1
# CRX = CRX (Homo sapiens, UniProt O43186 1-299); details: protein: recombinant; tags: N-terminal GST; dsDNA, one strand shown
# Procedure, shortened: as §1
# ETV1 = ETV1 (Homo sapiens, UniProt P50549 1-477); details: protein: recombinant; tags: N-terminal GST; dsDNA, one strand shown
# Procedure, shortened: as §1
# ELF4, sequence (Q99607 whole entry): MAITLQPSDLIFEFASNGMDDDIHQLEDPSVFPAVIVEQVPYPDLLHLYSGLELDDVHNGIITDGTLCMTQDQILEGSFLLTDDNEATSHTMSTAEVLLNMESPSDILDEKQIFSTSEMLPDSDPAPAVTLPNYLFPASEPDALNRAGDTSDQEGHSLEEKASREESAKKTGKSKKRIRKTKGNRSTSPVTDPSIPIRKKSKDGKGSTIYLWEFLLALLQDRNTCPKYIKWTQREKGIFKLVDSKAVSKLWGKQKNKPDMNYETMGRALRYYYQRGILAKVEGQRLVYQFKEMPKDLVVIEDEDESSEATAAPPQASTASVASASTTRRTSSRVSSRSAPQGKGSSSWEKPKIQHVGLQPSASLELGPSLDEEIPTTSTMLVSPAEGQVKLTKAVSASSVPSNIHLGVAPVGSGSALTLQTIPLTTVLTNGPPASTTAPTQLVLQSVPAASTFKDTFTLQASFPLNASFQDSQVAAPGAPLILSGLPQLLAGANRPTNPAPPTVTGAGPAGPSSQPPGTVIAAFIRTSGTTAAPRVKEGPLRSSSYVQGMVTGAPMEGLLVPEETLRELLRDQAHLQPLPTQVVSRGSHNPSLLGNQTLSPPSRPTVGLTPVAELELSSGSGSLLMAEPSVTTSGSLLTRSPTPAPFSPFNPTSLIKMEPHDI
# ELF1, sequence (P32519 whole entry): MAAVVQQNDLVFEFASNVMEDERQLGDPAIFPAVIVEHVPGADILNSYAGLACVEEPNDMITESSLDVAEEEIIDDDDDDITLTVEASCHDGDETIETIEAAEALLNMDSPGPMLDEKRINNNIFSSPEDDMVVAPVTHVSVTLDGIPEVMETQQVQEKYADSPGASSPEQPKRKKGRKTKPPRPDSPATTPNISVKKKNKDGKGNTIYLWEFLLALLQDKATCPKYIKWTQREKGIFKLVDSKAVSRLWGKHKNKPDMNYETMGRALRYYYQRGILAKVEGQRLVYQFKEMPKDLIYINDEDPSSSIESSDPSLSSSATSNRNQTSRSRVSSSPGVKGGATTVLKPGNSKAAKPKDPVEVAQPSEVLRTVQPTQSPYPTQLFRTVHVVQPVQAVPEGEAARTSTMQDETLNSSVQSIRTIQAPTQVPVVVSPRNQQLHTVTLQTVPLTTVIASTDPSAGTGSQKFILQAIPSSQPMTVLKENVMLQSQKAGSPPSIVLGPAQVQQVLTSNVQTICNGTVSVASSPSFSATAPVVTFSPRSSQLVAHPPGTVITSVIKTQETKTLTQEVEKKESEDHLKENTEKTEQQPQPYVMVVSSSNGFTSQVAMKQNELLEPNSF
# SPIB, sequence (Q01892 whole entry): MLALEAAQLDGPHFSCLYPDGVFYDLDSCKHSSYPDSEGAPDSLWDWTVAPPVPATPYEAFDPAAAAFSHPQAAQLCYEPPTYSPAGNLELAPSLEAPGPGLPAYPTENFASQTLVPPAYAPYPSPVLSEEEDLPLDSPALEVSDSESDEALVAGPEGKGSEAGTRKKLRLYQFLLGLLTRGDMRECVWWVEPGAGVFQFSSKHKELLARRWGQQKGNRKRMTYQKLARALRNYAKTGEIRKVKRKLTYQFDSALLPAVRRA
# ETV5, sequence (P41161 whole entry): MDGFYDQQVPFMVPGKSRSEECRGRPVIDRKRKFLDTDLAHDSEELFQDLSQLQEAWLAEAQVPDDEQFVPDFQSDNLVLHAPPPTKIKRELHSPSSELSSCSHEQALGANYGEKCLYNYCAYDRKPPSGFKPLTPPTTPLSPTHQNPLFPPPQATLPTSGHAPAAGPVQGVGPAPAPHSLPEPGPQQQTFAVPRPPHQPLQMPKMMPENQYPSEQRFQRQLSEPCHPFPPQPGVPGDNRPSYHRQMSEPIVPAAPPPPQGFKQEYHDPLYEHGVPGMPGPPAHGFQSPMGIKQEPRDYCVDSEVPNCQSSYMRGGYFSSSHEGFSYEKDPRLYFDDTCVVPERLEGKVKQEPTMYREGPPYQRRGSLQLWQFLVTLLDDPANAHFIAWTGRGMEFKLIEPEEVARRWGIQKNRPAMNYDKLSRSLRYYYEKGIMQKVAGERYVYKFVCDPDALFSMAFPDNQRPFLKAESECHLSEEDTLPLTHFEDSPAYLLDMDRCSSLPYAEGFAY
# CRX, sequence (O43186 whole entry): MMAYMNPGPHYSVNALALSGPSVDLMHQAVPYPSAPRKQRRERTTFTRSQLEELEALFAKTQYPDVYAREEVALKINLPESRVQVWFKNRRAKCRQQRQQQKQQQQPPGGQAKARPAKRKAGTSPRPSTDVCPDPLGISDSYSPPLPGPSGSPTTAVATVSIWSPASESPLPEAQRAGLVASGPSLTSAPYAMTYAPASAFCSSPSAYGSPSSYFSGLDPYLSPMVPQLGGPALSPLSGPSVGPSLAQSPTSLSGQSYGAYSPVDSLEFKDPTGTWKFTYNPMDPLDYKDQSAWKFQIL
# ETV1, sequence (P50549 whole entry): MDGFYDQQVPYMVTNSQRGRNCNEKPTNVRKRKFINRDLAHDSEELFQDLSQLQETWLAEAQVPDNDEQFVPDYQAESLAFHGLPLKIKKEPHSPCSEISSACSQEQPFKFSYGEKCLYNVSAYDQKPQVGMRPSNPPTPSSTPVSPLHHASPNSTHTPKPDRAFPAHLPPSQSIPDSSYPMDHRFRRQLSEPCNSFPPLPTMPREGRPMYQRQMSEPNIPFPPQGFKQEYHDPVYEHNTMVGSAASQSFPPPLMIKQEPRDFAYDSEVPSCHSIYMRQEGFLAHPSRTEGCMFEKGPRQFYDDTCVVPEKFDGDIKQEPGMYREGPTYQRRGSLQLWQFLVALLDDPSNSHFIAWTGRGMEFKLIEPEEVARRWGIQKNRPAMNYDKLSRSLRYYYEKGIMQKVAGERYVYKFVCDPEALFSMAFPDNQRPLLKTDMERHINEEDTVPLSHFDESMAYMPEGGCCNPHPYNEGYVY
# HSF1, sequence (Q00613 whole entry): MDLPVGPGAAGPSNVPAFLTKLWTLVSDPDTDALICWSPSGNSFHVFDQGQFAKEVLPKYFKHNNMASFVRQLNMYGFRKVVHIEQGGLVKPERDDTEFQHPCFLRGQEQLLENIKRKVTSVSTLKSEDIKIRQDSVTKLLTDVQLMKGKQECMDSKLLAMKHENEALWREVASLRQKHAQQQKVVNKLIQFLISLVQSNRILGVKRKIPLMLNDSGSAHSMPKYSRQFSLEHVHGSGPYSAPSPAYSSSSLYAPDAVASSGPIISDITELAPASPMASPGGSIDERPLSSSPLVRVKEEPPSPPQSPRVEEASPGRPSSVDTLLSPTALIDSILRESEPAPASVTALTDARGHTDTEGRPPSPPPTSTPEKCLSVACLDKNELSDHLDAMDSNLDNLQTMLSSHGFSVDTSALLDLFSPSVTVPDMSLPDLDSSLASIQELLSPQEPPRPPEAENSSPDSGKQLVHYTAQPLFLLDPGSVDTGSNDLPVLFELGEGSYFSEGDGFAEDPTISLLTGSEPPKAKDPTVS
sequence,measurement,setting,value
ATGGTA,binding signal,FLI1,"1.39 fold enrichment (6-mer frequency, TF over GST control)"
same,binding signal,ELK1,"1.44 fold enrichment (6-mer frequency, TF over GST control)"
same,binding signal,GABPA,"1.39 fold enrichment (6-mer frequency, TF over GST control)"
same,binding signal,ERG,"1.33 fold enrichment (6-mer frequency, TF over GST control)"
same,binding signal,ELF1,"1.36 fold enrichment (6-mer frequency, TF over GST control)"
same,binding signal,EHF,"1.43 fold enrichment (6-mer frequency, TF over GST control)"
same,binding signal,SPI1,"1.23 fold enrichment (6-mer frequency, TF over GST control)"
same,binding signal,SPIB,"1.42 fold enrichment (6-mer frequency, TF over GST control)"
same,binding signal,ELK3,"1.36 fold enrichment (6-mer frequency, TF over GST control)"
same,binding signal,FEV,"1.17 fold enrichment (6-mer frequency, TF over GST control)"
same,binding signal,ETV5,"1.43 fold enrichment (6-mer frequency, TF over GST control)"
same,binding signal,HSF1,"1.21 fold enrichment (6-mer frequency, TF over GST control)"
same,binding signal,SPIC,"1.31 fold enrichment (6-mer frequency, TF over GST control)"
same,binding signal,ELF4,"1.31 fold enrichment (6-mer frequency, TF over GST control)"
same,binding signal,ELK4,"1.49 fold enrichment (6-mer frequency, TF over GST control)"
same,binding signal,ETV2,"1.45 fold enrichment (6-mer frequency, TF over GST control)"
same,binding signal,ELF3,"1.48 fold enrichment (6-mer frequency, TF over GST control)"
same,binding signal,CRX,"1.33 fold enrichment (6-mer frequency, TF over GST control)"
same,binding signal,ETV1,"1.47 fold enrichment (6-mer frequency, TF over GST control)"
